Values joined by “and” are separate entries in the source; they are usually repeats but may differ in a detail not shown here. Equal values may be shown once. More than one record can exist for a structure, and the calls need not agree. Active and inactive are the calls of the source. The calls were made as follows: active = hit-call score of the fitted dose curve at least 0.9, where 1 is the maximum; inactive = score below 0.9.

Read-out in experiment [1]: Actin alpha 1 (ACTA1), ACTA1 (gene 58)
The experiment can be described thus: BSK_MyoF_ACTA1: BioMAP Diversity Plus: MyoF Assay for Actin alpha 1 (ACTA1) Biomarker Activity (AID 2284244). Conditions: primary human lung fibroblasts. In a few lines:
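Human lung fibroblast (MyoF system) cultures dosed with test chemical; alpha-SMA measured by ELISA 24 h after dosing, normalized to DMSO control. Cytotoxicity tracked in parallel cultures by SRB total-protein staining.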

Read-out in experiment [2]: Interleukin 2 (IL2), IL2 (gene 3558)
The experiment can be described thus: BSK_BT_xIL2: BioMAP Diversity Plus: BT Assay for Interleukin 2 (IL2) Biomarker Activity (AID 2284245). Conditions: primary human B cells with PBMC. In short, it runs like this: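 Human B cell plus PBMC co-culture, 24 h after chemical dosing; secreted IL-2 quantified by Luminex xMAP multiplex, fitted for signal gain against DMSO baseline.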

Read-out in experiment [3]: Basic fibroblast growth factor (bFGF), FGF2 (gene 2247)
The experiment can be described thus: BSK_MyoF_bFGF: BioMAP Diversity Plus: MyoF Assay for Basic fibroblast growth factor (bFGF) Biomarker Activity (AID 2284246). Conditions: primary human lung fibroblasts. In a few lines:
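Human lung fibroblast cultures were dosed and measured 24 h later in 96-well format. bFGF biomarker levels quantified by ELISA, with activity fitted in the positive direction against DMSO.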

Read-out in experiment [4]: Plasminogen activator inhibitor-1 (PAI1), SERPINE1 (gene 5054)
The experiment can be described thus: BSK_MyoF_PAI1: BioMAP Diversity Plus: MyoF Assay for Plasminogen activator inhibitor-1 (PAI1) Biomarker Activity (AID 2284256).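 Also: PAI-1 read 24 h after compound addition.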 Conditions: primary human lung fibroblasts. In short, it runs like this: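 Human lung fibroblasts (MyoF system) were exposed to test chemicals for 24 h, then PAI-1 was quantified by ELISA. Activity was fitted in the positive (signal-gain) direction relative to DMSO vehicle as baseline.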

Read-out in experiment [5]: Interleukin-8 (IL8), CXCL8 (gene 3576)
The experiment can be described thus: BSK_MyoF_IL8: BioMAP Diversity Plus: MyoF Assay for Interleukin-8 (IL8) Biomarker Activity (AID 2284261). Conditions: primary human lung fibroblasts. In short, it runs like this:
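IL-8 quantified by ELISA after 24 h compound exposure of primary human lung fibroblasts. SRB staining of parallel cultures flagged cytotoxicity; DMSO served as baseline.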

Read-out in experiment [6]: Decorin, DCN (gene 1634)
The experiment can be described thus: BSK_MyoF_Decorin: BioMAP Diversity Plus: MyoF Assay for Decorin Biomarker Activity (AID 2284265). Conditions: primary human lung fibroblasts. In a few lines:
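Decorin protein was quantified by ELISA 24 h after chemical addition to primary human lung fibroblasts and analysed as increase over DMSO. Cytotoxicity was tracked in parallel cultures by SRB total-protein staining read at 560 nm.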

Read-out in experiment [7]: Monokine induced gamma interferon (MIG), CXCL9 (gene 4283)
The experiment can be described thus: BSK_KF3CT_MIG: BioMAP Diversity Plus: KF3CT Assay for Monokine induced gamma interferon (MIG) Biomarker Activity (AID 2284248). To be noted: primary human keratinocytes with fibroblasts. In a few lines:
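Parallel cultures were stained with SRB (560 nm) to check cytotoxicity. MIG was quantified by ELISA in a primary human skin keratinocyte/fibroblast co-culture 24 h post-dosing, with gain of signal fitted relative to DMSO.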

Read-out in experiment [8]: Vascular cell adhesion molecule 1 (VCAM1), VCAM1 (gene 7412)
The experiment can be described thus: BSK_BF4T_VCAM1: BioMAP Diversity Plus: BF4T Assay for Vascular cell adhesion molecule 1 (VCAM1) Biomarker Activity (AID 2284249). Conditions: primary human bronchial epithelial cells with fibroblasts. In a few lines: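 Human bronchial epithelial cell and dermal fibroblast co-culture exposed 24 h. VCAM-1 measured by ELISA; parallel SRB total-protein staining for cytotoxicity. Fitted in positive direction relative to DMSO.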

Read-out in experiment [9]: Collagen I, COL1A1 (gene 1277)
The experiment can be described thus: BSK_hDFCGF_CollagenI: BioMAP Diversity Plus: hDFCGF Assay for Collagen I Biomarker Activity (AID 2284250). Conditions: primary human foreskin fibroblasts. In a few lines:
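Primary human foreskin fibroblasts exposed to chemical for 24 h; Collagen I levels measured by ELISA. Cytotoxicity checked by SRB total-protein staining in parallel cultures.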

Read-out in experiment [10]: Interferon-inducible T-cell alpha chemoattractant (ITAC), CXCL11 (gene 6373)
The experiment can be described thus: BSK_hDFCGF_ITAC: BioMAP Diversity Plus: hDFCGF Assay for Interferon-inducible T-cell alpha chemoattractant (ITAC) Biomarker Activity (AID 2284251). To be noted: primary human foreskin fibroblasts. In a few lines: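 ELISA readout of I-TAC after 24 h chemical exposure; human dermal foreskin fibroblast primary cells. Positive-direction fitting vs DMSO baseline. Parallel SRB total-protein staining (0.1% SRB after 10% TCA fixation, 560 nm) flags cytotoxicity.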

Read-out in experiment [11]: Plasminogen activator inhibitor-1 (PAI1), SERPINE1 (gene 5054)
The experiment can be described thus: BSK_KF3CT_PAI1: BioMAP Diversity Plus: KF3CT Assay for Plasminogen activator inhibitor-1 (PAI1) Biomarker Activity (AID 2284252). Conditions: primary human keratinocytes with fibroblasts. In a few lines:
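Human keratinocyte/foreskin fibroblast co-culture dosed for 24 h; PAI-1 measured by ELISA, fitted in positive direction against DMSO baseline. Parallel SRB total-protein staining (0.1% SRB, 560 nm) assesses overt cytotoxicity.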

Read-out in experiment [12]: Monocyte Chemoattractant Protein-1 (MCP1), CCL2 (gene 6347)
The experiment can be described thus: BSK_IMphg_MCP1: BioMAP Diversity Plus: IMphg Assay for Monocyte Chemoattractant Protein-1 (MCP1) Biomarker Activity (AID 2284253). Conditions: primary human endothelial cells with macrophages. In short, it runs like this:
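Human venular endothelial cells co-cultured with macrophages; MCP-1 measured by ELISA 24 hours post-dose and fitted against DMSO. Cytotoxicity monitored by SRB total-protein staining in parallel cultures.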

Read-out in experiment [13]: Interleukin-8 (IL8), CXCL8 (gene 3576)
The experiment can be described thus: BSK_KF3CT_IL8: BioMAP Diversity Plus: KF3CT Assay for Interleukin-8 (IL8) Biomarker Activity (AID 2284254). Conditions: primary human keratinocytes with fibroblasts. In a few lines: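 IL-8 by ELISA in primary human skin co-culture (keratinocytes plus fibroblasts) 24 h post-dose, DMSO as baseline. Cytotoxicity assessed in parallel by sulforhodamine B total-protein staining.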

Read-out in experiment [14]: Macrophage Inflammatory Protein-1 Alpha (MIP1a), CCL3 (gene 6348)
The experiment can be described thus: BSK_IMphg_MIP1a: BioMAP Diversity Plus: IMphg Assay for Macrophage Inflammatory Protein-1 Alpha (MIP1a) Biomarker Activity (AID 2284255). To be noted: primary human endothelial cells with macrophages. In short, it runs like this: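 Co-culture of human venular endothelial cells and macrophages exposed to compounds for 24 h; MIP-1a measured by ELISA relative to DMSO. Cytotoxicity assessed in parallel cultures by sulforhodamine B total-protein staining at 560 nm.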

Read-out in experiment [15]: CD69, CD69 (gene 969)
The experiment can be described thus: BSK_IMphg_CD69: BioMAP Diversity Plus: IMphg Assay for CD69 Biomarker Activity (AID 2284257). Conditions: primary human endothelial cells with macrophages. In short, it runs like this: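 Human venular endothelial cells co-cultured with macrophages; CD69 quantified by ELISA 24 h after compound addition. Activity fitted in the positive direction relative to DMSO baseline; cytotoxicity tracked in parallel cultures via SRB total-protein staining.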

Read-out in experiment [16]: Monocyte Chemoattractant Protein-1 (MCP1), CCL2 (gene 6347)
The experiment can be described thus: BSK_BF4T_MCP1: BioMAP Diversity Plus: BF4T Assay for Monocyte Chemoattractant Protein-1 (MCP1) Biomarker Activity (AID 2284259). To be noted: primary human bronchial epithelial cells with fibroblasts. In a few lines: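 Co-culture of bronchial epithelial cells and dermal fibroblasts dosed with chemical; MCP-1 measured by ELISA 24 h later. Activity fitted in positive direction versus DMSO; cytotoxicity checked by SRB staining in parallel cultures.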

Read-out in experiment [17]: Intercellular Adhesion Molecule 1 (ICAM1), ICAM1 (gene 3383)
The experiment can be described thus: BSK_BF4T_ICAM1: BioMAP Diversity Plus: BF4T Assay for Intercellular Adhesion Molecule 1 (ICAM1) Biomarker Activity (AID 2284260). To be noted: primary human bronchial epithelial cells with fibroblasts. In a few lines:
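Co-culture of human bronchial epithelial cells and dermal fibroblasts exposed 24 h to chemical; cell-surface ICAM-1 quantified by ELISA. Parallel SRB total-protein staining assessed cytotoxicity; activity fitted relative to DMSO.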

Read-out in experiment [18]: CD90, THY1 (gene 7070)
The experiment can be described thus: BSK_BF4T_CD90: BioMAP Diversity Plus: BF4T Assay for CD90 Biomarker Activity (AID 2284262). Conditions: primary human bronchial epithelial cells with fibroblasts. In a few lines:
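Co-culture of human bronchial epithelial cells and dermal fibroblasts, 24 h compound exposure. Cell-surface CD90 measured by ELISA relative to DMSO; parallel SRB total-protein staining for cytotoxicity.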

Read-out in experiment [19]: Interleukin-8 (IL8), CXCL8 (gene 3576)
The experiment can be described thus: BSK_BF4T_IL8: BioMAP Diversity Plus: BF4T Assay for Interleukin-8 (IL8) Biomarker Activity (AID 2284263). To be noted: primary human bronchial epithelial cells with fibroblasts. In a few lines: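 Human bronchial epithelial cells with dermal fibroblasts co-culture; IL-8 measured by ELISA 24 hours after dosing, fitted vs DMSO. Cytotoxicity tracked in parallel cultures by SRB total-protein staining.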

Read-out in experiment [20]: Interleukin-1 alpha (IL1a), IL1A (gene 3552)
The experiment can be described thus: BSK_BF4T_IL1a: BioMAP Diversity Plus: BF4T Assay for Interleukin-1 alpha (IL1a) Biomarker Activity (AID 2284264). Conditions: primary human bronchial epithelial cells with fibroblasts. In short, it runs like this: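 Human bronchial epithelial cells co-cultured with dermal fibroblasts, dosed and read at 24 h. Secreted/surface IL-1α quantified by ELISA; gain-of-signal fitted relative to DMSO baseline. Parallel SRB total-protein staining tracked cytotoxicity.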

Regarding `OCc1c[nH]c2ccccc12`, the outcome in [1], in experiment [3], in experiment [4], in experiment [5] and in [6] was inactive. Moreover, the AC50 (usually the concentration giving half of the maximal activity seen) in experiment [2] is 1.81 µM (active).

With `C[Si](C)(C)C(F)(F)C(F)(F)C(F)(F)F`, the outcome in experiment [1], in experiment [2], in experiment [3], in experiment [7], in experiment [8] and in experiment [9] was inactive. In addition, the outcome in [10], in experiment [11], in experiment [12], in [13], in [14] and in [4] was inactive. Also, the outcome in experiment [15], in [16], in experiment [17], in experiment [5], in [18] and in [19] was inactive. Also, the result in experiment [20] and in experiment [6] was inactive.

Take `S=P(N1CC1)(N1CC1)N1CC1`: the outcome in experiment [1], in experiment [2], in [3], in experiment [4], in experiment [5] and in experiment [6] was inactive.

Take `Cc1cccc(O)c1C`: the result in [1], in [2], in experiment [3], in experiment [4], in experiment [5] and in [6] was inactive.

In the case of `FC(F)C(F)(F)COCC1CO1` (centres undefined), the result in [1], in experiment [2], in experiment [3], in experiment [7], in [8] and in experiment [9] was inactive. The outcome in [10], in experiment [11], in experiment [12], in experiment [13], in [14] and in experiment [4] was inactive. In addition, the result in experiment [15], in experiment [16], in experiment [17], in experiment [5], in [18] and in experiment [19] was inactive. The result in experiment [20] and in [6] was inactive.

As for `O=C(Cl)C(F)(F)C(F)(F)C(F)(F)C(=O)Cl`, the outcome in experiment [1], in [2], in experiment [3], in experiment [7], in [8] and in [9] was inactive. Further, the result in experiment [10], in experiment [11], in [12], in [13], in experiment [14] and in experiment [4] was inactive. The result in experiment [15], in [16], in [17], in [5], in experiment [18] and in experiment [19] was inactive. Besides, the outcome in [20] and in experiment [6] was inactive.

As for `O=S(=O)(O)CCC(F)(F)C(F)(F)C(F)(F)C(F)(F)C(F)(F)C(F)(F)F`, the result in experiment [1], in [2], in [3], in experiment [7], in experiment [8] and in experiment [9] was inactive. The result in experiment [10], in experiment [11], in experiment [12], in [13], in experiment [14] and in experiment [4] was inactive. Moreover, the result in experiment [15], in experiment [16], in experiment [17], in experiment [5], in [18] and in experiment [19] was inactive. In addition, the outcome in experiment [20] and in experiment [6] was inactive. Further, in experiment [10], the AC50 is 1.38 µM (active).

With `OC(O)(C(F)C(O)(O)C(F)(F)F)C(F)(F)F`, the result in experiment [1], in experiment [3], in [7], in experiment [8], in experiment [9] and in experiment [11] was inactive. In addition, the outcome in [12], in [13], in experiment [4], in experiment [15], in experiment [16] and in experiment [17] was inactive. Moreover, the result in experiment [5], in [18], in experiment [19], in [20] and in [6] was inactive. Besides, the AC50 in [2] was 40.6 µM (active) and 22.3 µM (active); in experiment [10] it was 8.03 µM (active) and 15 µM (active); in [14], 5.44 µM (active) and 7.95 µM (active).

Source of the values: PubChem BioAssay (EPA / NIEHS).
